# Experimental data published in the supplement of paper PMC6555819.
# Columns and labels:
# Assay in all cases: PBM binding z-score (relative to random genomic background probes); higher = stronger binding; sequences stand for … in GC…GCGATTGACAGCGTAGAATGAAGG
# [1] = test system: RARb homodimer (NR concentration 270 nM)
# Outline: (§1)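 Probes were double-stranded and carried 34-nt variable regions with direct-repeat seeds, single-nucleotide variants, half-site ablations and random human genomic background sequences, printed on custom Agilent 4×180K protein-binding microarrays. Arrays were incubated 1 h with ligand-free nuclear receptor dimers in PBS pH 7.4, 2% milk, 0.02% Triton X-100, 1 mM DTT, 0.2 mg/mL BSA and 0.4 mg/ml salmon testes DNA. Antibodies against each partner (one per run) detected binding, and scanned fluorescence was regression-normalized. Binding z-scores use the random background probes as reference.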
# [2] = test system: RARg:RXRa (NR concentration 270 nM, RXRa partner concentration 90 nM)
# Outline: as §1
# [3] = test system: RARg homodimer (NR concentration 270 nM)
# Outline: as §1
# [4] = test system: RXRa DBDmut IVT, anti-RXR (DBD mutation: RXRa K156A/R161A, NR concentration 90 nM)
# Outline: as §1
# [5] = test system: RXRa homodimer (NR concentration 180 nM)
# Outline: as §1
# [6] = test system: THRa:RXRa (NR concentration 90 nM, RXRa partner concentration 90 nM)
# Outline: as §1
# [7] = test system: THRa homodimer (NR concentration 90 nM)
# Outline: as §1
# [8] = test system: VDR:RXRa (NR concentration 270 nM, RXRa partner concentration 90 nM)
# Outline: as §1
# [9] = test system: VDR homodimer (NR concentration 270 nM)
# Outline: as §1
Sequence,PBM binding z-score [1],PBM binding z-score [2],PBM binding z-score [3],PBM binding z-score [4],PBM binding z-score [5],PBM binding z-score [6],PBM binding z-score [7],PBM binding z-score [8],PBM binding z-score [9]
TCTGCAAGGTCAGTTGGTCAGCTAACGAGCTGCC,3.59,4.63,5.16,2.42,2.78,3.02,0.921,2.19,1.12
ATCTCTAGATAAAGATAGTTCAGTGAATGCAAAT,0.48,0.16,0.499,-0.299,0.282,0.263,-0.124,0.517,0.668
GCTATTAGTTGAAAGGGCATCCGAATGATTCTCG,1.52,1.04,0.981,1.01,1.15,0.356,-0.145,0.499,0.425
CCTAGCAGGCCAGGGTCACTAAAGCATTTCGCTT,2.69,2.79,2.41,0.297,2.89,2.67,0.878,2.08,0.922
CCTTACGGGTCAAGGTTATAGCTCGGGTGGTACG,3.57,4.65,4.28,0.811,4.81,3.01,1.1,3.3,1.18
GCTATTAGTTGAAAGGCCAACCGAATGATTCTCG,1.27,0.828,0.862,1.04,0.44,0.141,-0.222,-0.0343,0.0426
GCAGACACGTGAAACGCAGGTAACTCAGGGTGGC,-0.78,-0.43,-0.333,-0.425,-0.324,0.299,-0.673,-0.854,-0.988
ATCTCTAGGTAAAAGTTCAGTGGATCCCGAGGAT,2.32,2.02,2.08,0.861,1.53,1.2,0.272,1.21,1.72
CCAGACAGGTGAGAGGTAACTCAGTCTGGTACGC,0.491,0.564,0.526,-0.348,0.784,0.574,-0.109,-0.0647,-0.514
CCTACTGGGCCAAGAAGGTCATTGATGCCGATAA,3.17,2.94,2.39,0.188,2.9,2.33,0.355,3.97,2.38
CAGCCTAGGTCAGGGCCAGTAAAGGAGGAACGTT,2.33,2.7,3.44,-0.0941,1.55,1.86,0.361,0.0313,-0.267
ACTTACGGGGCAACGAGGTTATAGCACGCGTATA,1.13,1.75,1.76,1.63,1.73,2.08,0.279,5.28,1.72
CATACATGGTCAGCTAGGCCAGAGTAGGGACGGC,0.263,0.156,0.731,-0.604,0.103,-0.289,-0.393,-0.459,-1.02
TTACCAAGGTGAAAGTCGTTGATCCCTCTGTAGA,0.704,0.61,0.23,0.0451,1.2,2,0.568,0.25,-0.192
CAAACTAGGGCACAGAGGTCAAAGTCCGTGCGTA,4.61,5.79,5.63,2.66,5.91,3.79,1.32,6.64,5.23
ATATGTAGGTTAGGTGGGGTCATTCAGACTAGGC,3.74,4.1,3.02,2.19,5.54,5.05,3.72,6.5,6.4
CTCGAAAGGTCGGATGAGGTGAGTATACGGATAA,2.69,3.2,3.26,0.982,2.94,5.16,1.3,2.74,0.327
GCATATAGGTAATACAGGGTGAAAGTCCGATTGT,0.685,0.386,0.492,0.439,0.917,3.38,0.41,0.521,0.239
GCGACTGGGGCATCAGCGGGTTACCATAACTTAA,0.625,0.738,0.196,-0.276,0.347,0.628,-0.267,-0.262,-0.158
CAAACTAAGTCACAGAGGTCAAAGTCCGTGCGTA,4.47,5.34,4.96,2.26,5.91,3.71,1.87,6.65,4.45
TCTTGTCGATCAAGCAGGTTAAGAAAGCCTGAGT,0.296,-0.133,-0.273,0.138,0.0791,0.127,-0.374,0.107,-0.0959
CAAACTAGGTCACGAAAGGACAAAGTCGAATGAC,4.13,5.37,6.43,1.59,4.1,4.56,1.59,4.23,1.06
CCTGCTAGGTCATGGTCAACTAATCTACAGTATG,3.37,4.23,5.18,1.75,2.88,3.26,1.41,2,0.335
TCTGGTAGATCAAGCAGGTTAAGAAAGCCTGAGT,-0.182,-0.3,-0.211,0.0546,0.202,-0.00478,-0.796,0.122,0.261
ACAGACACGTGAGTGAAGGTAACTCAGCTGGACG,-0.372,-0.114,0.0531,-0.182,0.149,-0.478,-0.846,-0.481,-0.417
ATCTCTAGGTAACCAAGTTCATTGAATGCCGAAC,2.07,1.42,1.35,2.39,1.29,2.2,1.25,5.68,5.53
